For nine molecules, Potency and outcome results are on record in PubChem BioAssay (NCATS).

Experiment [1] can be described thus: qHTS for differential inhibitors of proliferation of Plasmodium falciparum line Dd2 (AID 1882). Note: nearly all actives have a fitted effect of over 65% in size. Note: potency is the fitted concentration of half-maximal effect. The settings on record: Potency: Plasmodium falciparum Dd2 proliferation inhibition. In outline: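 RBC culture, 0.3% parasitemia / 2.5% Hct final; cpd added by pin tool in DMSO; 72 h, 37 C, 5% CO2; lysis buffer + SYBR Green I, o/n RT dark; FI 485/535; norm. to artemisinin 0.29 uM and DMSO.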

Experiment [2] is described as follows: qHTS for differential inhibitors of proliferation of Plasmodium falciparum line W2 (AID 1883).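 Note: parasites grown with compound for 72 h before lysis and staining.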 Note: potency is the fitted concentration of half-maximal effect. The settings on record: Potency: Plasmodium falciparum W2 proliferation inhibition. Background: Quantitative high-throughput screening tests each substance at several concentrations.
A short description of experiment [3]: qHTS for differential inhibitors of proliferation of Plasmodium falciparum line HB3 (AID 1886).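 Note: parasites grown with compound for 72 h before SYBR Green readout.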 Note: potency is the fitted concentration of half-maximal effect. The settings on record: Potency: Plasmodium falciparum HB3 proliferation inhibition.
A short description of experiment [4]: qHTS Assay for Modulators of Human Peripheral Myelin Protein 22 (PMP22) Expression/Activity (AID 1967; active = well fitted curve in the direction sought with a large enough effect in the signal ratio; the % refers to the signal ratio). Summed up: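 Mouse MSC80 Schwann cells carrying Pmp22 promoter–green click beetle luciferase plus EF-alpha–red luciferase control, dosed 24 h at 37 °C. Dual-filter luminescence, overlap-corrected; %Activity from green/red ratio normalised to untreated cells, concentration-response curves fitted.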

Experiment [5] has as its target Ferritin light chain (Equus caballus) (UniProt P02791). Briefly: qHTS Validation Assay for Identification of Novel General Anesthetics (AID 2323). Note: potency is the fitted concentration of half-maximal effect. In outline:
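Horse-spleen apoferritin (10 uM) in PBS with 50% saturated 1-aminoanthracene; compounds pin-transferred, 10 min at room temperature. Fluorescence read at 380/535 nm, normalized to free 1-AMA and 1-AMA/apoferritin values; four-parameter Hill fit.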

For experiment [6], the target named is ATP-dependent DNA helicase Q1 (Homo sapiens) (UniProt P46063). Briefly: qHTS Validation Assay for Inhibitors of RecQ-Like Dna Helicase 1 (RECQ1) (AID 2353). In outline:
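RECQ1T1 50 nM; forked duplex (20 bp + 30-nt ss tails) 200 nM, ATP 2 mM final; pH 8.0, 2 mM MgCl2, 2.5 ug/ml poly(dI-dC); 15 min compound preincubation; discontinuous kinetic read over 2 h at RT.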

A short description of experiment [7]: Cytometric Cell-Based qHTS for Inhibitors of the mTORC1 Signaling Pathway in MEF (Tsc2-/-, p53-/-) Cells (AID 2660).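 Note: Tsc2 and p53 null MEFs carrying empty vector with compound for 24 h; percent of cells above a phospho-rpS6 to PI ratio cutoff in each well; series mostly up to about 38 µM.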 Summed up:
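Cells are plated, treated with compound for 24 hrs at 37 degree Celsius, then fixed, blocked and immunostained for phospho-rpS6 Ser235/236. Propidium iodide counterstain follows. Per-well % positive cells is derived from the PI-normalized phospho-S6 signal.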

Experiment [8] in a line: High Content Imaging Cell-Based qHTS for Inhibitors of the mTORC1 Signaling Pathway in MEF (Tsc2-/-, p53-/-) Cells (AID 2666).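 Note: percent of cells scored positive for phospho-rpS6 Ser235/236 immunostaining by imaging.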 In outline:
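MEF Tsc2-/- p53-/- (empty vector), DMEM/10% FBS; cpd 24 h 37 °C; PFA fix, Alexa-488 p-rpS6 S235/236 Ab, Hoechst; imaged; rapamycin-defined inhibition; % positive cells/well.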

A short description of experiment [9]: High Content Imaging Cell-Based qHTS for Inhibitors of the mTORC1 Signaling Pathway in MEF Cells (AID 2667).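 Note: Tsc2-/- p53-/- MEFs stably re-expressing wild-type Tsc2 exposed 24 h; series mostly up to about 38 µM.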 In outline: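 Read-out is the share of phospho-rpS6-positive cells per well, from Hoechst-normalized Alexa-488 Ser235/236 staining imaged on IN Cell. Cells: WT Tsc2-expressing Tsc2-/-, p53-/- MEFs exposed to compound for 24 hrs.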
Experiment [10] is described as follows: Cytometry Cell-Based qHTS for Inhibitors of the mTORC1 Signaling Pathway in MEF cells (AID 2668).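 Note: Tsc2-/- p53-/- mouse embryonic fibroblasts stably re-expressing wild-type Tsc2; percent cells positive for phospho-rpS6 Ser235/236 relative to propidium iodide stain; series mostly up to about 38 µM.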 Summed up: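 MEFs (Tsc2-/-, p53-/- stably expressing WT Tsc2) treated 24 h at 37 degree Celsius, fixed, stained with Alexa-488 anti-phospho-rpS6 Ser235/236 and propidium iodide; Acumen laser scanning. Reported as % positive cells, phospho-S6 normalized to PI.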

In experiment [11] the target is Ubiquitin carboxyl-terminal hydrolase 2 (Homo sapiens) (UniProt O75604). Description: qHTS Validation Assay for Inhibitors of Ubiquitin-specific Protease USP2a Using CHOP2 as the Reporter (AID 463106). In outline:
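Fluorescence read-out at Ex 485nm/Em 531nm after 60min RT, following addition of 25nM Ub-CHOP2 plus 25nM reporter substrate to USP2 core (10nM) pretreated 30min with compound. Data normalized to NEM full inhibition; concentration-response curves fitted.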

Experiment [12] addresses DNA polymerase III PolC-type (Bacillus subtilis (strain 168)) (UniProt P13267). Description: qHTS Validation Assay for the Inhibitors of DNA Replication in Gram-Positive Bacteria (AID 485295). Note: potency is the fitted concentration of half-maximal effect. In outline:
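Reconstituted B. subtilis Pol III holoenzyme (PolC, beta clamp, SSB, primase) preincubated with compound, then M13Gori single-stranded circular template with dNTPs/NTPs added; room temperature reaction. Stopped with EDTA/PicoGreen; dsDNA fluorescence read, EDTA as full-inhibition control.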

Experiment [13] deals with Tumor susceptibility gene 101 protein (Homo sapiens) (UniProt Q99816). Briefly: qHTS Validation Assay for Iinhibitors of HIV-1 Budding by Blocking the Interaction of PTAP/TSG101 (AID 485342; calls by dose curve). Summed up:
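Tsg101 binding domain (10 uM) with FITC-labeled PTAP peptide (50 nM) in HEPES pH 7.5 buffer, 20 min at r.t. with compounds. Binding measured by fluorescence polarization.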

In experiment [14] the target is Beta-2 adrenergic receptor (Homo sapiens) (UniProt P07550). Briefly: qHTS validation assay of beta-arrestin-biased ligands of beta2-adrenergic receptor (AID 485366). In outline:
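Compound series up to 46 microM applied to beta2-AR/beta-arrestin Tango cells, 18 hr, 37 degrees C, 5% CO2. Read-out: tTA-driven luciferase luminescence, converted to %Activity; concentration-response curves assigned curve classes.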

Experiment [15] deals with RecQ-like DNA helicase BLM (Homo sapiens) (UniProt P54132). Briefly: qHTS Validation Assay for Inhibitors of Bloom's syndrome helicase (BLM) (AID 2364). In outline: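 50 nM BLM preincubated 15 min at room temperature with compound in pH 8.0 Tris buffer containing 2.5 ug/ml poly(dI-dC); started with 200 nM TAMRA/BHQ-2 forked duplex and 2 mM ATP (final). Unwinding read as TAMRA fluorescence increase, two reads 2 h apart.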
RecQ-like DNA helicase BLM (Homo sapiens), sequence (P54132 whole entry, looked up): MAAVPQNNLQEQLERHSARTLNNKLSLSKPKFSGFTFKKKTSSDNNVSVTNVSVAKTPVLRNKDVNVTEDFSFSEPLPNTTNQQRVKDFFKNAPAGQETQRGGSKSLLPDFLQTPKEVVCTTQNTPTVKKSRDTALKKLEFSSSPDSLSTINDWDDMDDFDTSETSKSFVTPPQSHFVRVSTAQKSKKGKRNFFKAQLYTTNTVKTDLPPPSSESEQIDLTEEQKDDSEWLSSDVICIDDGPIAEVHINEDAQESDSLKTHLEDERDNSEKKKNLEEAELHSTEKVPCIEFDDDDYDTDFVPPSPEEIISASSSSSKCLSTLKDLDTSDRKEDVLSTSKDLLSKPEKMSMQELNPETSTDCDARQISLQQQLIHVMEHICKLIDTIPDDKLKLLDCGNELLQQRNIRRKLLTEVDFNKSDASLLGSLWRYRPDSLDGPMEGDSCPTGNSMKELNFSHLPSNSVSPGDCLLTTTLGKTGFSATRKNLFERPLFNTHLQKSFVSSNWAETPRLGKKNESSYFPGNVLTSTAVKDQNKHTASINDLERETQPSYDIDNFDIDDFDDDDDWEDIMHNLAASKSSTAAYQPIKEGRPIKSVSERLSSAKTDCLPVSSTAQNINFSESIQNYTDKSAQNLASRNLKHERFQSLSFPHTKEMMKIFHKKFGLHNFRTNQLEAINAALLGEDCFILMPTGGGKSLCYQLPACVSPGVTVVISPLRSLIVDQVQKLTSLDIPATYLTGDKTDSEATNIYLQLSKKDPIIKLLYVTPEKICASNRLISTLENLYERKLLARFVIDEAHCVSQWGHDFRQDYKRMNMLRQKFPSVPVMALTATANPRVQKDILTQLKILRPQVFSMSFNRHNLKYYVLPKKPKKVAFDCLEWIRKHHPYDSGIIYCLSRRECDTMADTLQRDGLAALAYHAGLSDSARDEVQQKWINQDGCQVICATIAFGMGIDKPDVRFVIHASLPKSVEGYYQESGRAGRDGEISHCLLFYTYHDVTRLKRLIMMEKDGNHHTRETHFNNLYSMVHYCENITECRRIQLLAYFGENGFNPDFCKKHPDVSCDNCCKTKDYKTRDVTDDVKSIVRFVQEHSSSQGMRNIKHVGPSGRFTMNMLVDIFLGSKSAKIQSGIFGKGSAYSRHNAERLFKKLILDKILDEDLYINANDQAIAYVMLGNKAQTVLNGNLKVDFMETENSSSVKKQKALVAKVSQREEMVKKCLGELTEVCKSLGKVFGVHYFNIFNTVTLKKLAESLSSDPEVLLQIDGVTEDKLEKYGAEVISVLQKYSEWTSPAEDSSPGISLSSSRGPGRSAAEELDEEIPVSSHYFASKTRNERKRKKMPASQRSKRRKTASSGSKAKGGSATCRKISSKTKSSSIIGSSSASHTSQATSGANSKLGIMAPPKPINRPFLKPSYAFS

Experiment [16] is described as follows: Validation screen for small molecules that induce DNA re-replication in MCF 10A normal breast cells (AID 463097). Note: nearly all actives have a fitted effect of over 60% in size. Note: potency is the fitted concentration of half-maximal effect. In outline: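 MCF 10A cells exposed to compound 48 hr at 37 C, 5% CO2, then Hoechst-stained 40 min. Laser-scanning imaging of nuclear DNA content (405 nm ex, 500-530 nm em); re-replication scored as rise in nuclei with elevated fluorescence intensity.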

A short description of experiment [17]: qHTS Validation Assay to Find Inhibitors of Chronic Active B-Cell Receptor Signaling (AID 485345; active = well fitted curve in the direction sought with a large enough effect in the main read-out, with a control signal flat, not every such curve was filed as active). In outline:
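TMD8 ABC-DLBCL cells stably carrying doxycycline-inducible IkappaBalpha–green luciferase fusion plus unfused red luciferase; compounds 46 uM to 3 nM, 4 h at 37C with doxycycline. Corrected green/red luminescence ratio normalized to 10 uM MG-132 and basal cell wells; curves fitted.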

For experiment [18], the target named is Endonuclease 4 (Escherichia coli (strain K12)) (UniProt P0A6C1). Briefly: Counterscreen for APE1 Inhibitors: qHTS Assay for Inhibitors of Endonuclease IV (AID 2565). Note: potency is the fitted concentration of half-maximal effect. Summed up: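 Read-out: fluorescence rise (ex 525/em 598 nm) from incision of a TAMRA/BHQ-2 double-stranded THF abasic-site substrate (50 nM), measured kinetically; third-minus-first read difference gave reaction progress. Enzyme 2 nM.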

The target in experiment [19] is DNA repair nuclease/redox regulator APEX1 (Homo sapiens) (UniProt P27695). Description: Confirmation qHTS Assay for Inhibitors of the Human Apurinic/apyrimidinic Endonuclease 1 (APE1) (AID 2572). Note: potency is the fitted concentration of half-maximal effect; nearly all actives have a fitted effect of over 30% in size. In outline: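 APE1 preincubated 15 min RT with compound; 50 nM TAMRA/BHQ-2 THF-abasic duplex added; kinetic fluorescence, 3 reads at 60 s intervals, Ex 525/Em 598; progress = read 3 minus read 1.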
DNA repair nuclease/redox regulator APEX1 (Homo sapiens), sequence (P27695 whole entry, looked up): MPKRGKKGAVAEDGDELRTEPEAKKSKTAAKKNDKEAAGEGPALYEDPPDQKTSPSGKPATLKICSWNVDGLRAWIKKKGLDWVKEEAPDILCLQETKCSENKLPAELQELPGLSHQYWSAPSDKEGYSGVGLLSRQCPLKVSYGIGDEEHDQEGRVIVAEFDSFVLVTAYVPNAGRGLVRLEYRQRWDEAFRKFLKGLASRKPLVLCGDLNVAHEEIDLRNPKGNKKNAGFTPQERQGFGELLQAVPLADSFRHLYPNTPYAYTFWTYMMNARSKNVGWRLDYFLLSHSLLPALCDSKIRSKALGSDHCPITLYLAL

Inconclusive results are not listed. Some of the results follow. Calls of active or inactive are those of the source. Unless noted, calls come from the whole dose curve; as a rule, active = well fitted curve in the direction sought with a large enough effect; inconclusive = small, poorly fitted or top-dose-only effect, or another doubt; inactive = no such curve, though single readings can be large; an effect the other way counts as inactive or inconclusive.

Ubiquitin carboxyl-terminal hydrolase 2 (Homo sapiens), sequence (O75604 whole entry, looked up): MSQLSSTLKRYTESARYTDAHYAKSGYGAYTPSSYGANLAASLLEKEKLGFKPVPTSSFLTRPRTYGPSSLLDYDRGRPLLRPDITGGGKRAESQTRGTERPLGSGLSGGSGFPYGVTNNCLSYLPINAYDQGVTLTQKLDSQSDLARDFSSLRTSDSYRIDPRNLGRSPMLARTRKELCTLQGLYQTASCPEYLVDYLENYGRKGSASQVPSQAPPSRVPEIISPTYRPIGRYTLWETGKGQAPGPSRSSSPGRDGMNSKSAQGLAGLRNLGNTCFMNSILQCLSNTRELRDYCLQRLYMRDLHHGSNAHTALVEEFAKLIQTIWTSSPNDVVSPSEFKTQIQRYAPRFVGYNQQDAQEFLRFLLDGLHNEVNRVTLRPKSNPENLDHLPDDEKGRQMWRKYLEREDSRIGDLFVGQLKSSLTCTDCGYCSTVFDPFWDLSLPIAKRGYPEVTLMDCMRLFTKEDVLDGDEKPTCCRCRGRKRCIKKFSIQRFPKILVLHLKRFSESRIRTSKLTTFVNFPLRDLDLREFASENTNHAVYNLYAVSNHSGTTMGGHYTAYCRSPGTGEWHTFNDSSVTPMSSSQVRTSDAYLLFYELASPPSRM
Beta-2 adrenergic receptor (Homo sapiens), sequence (P07550 whole entry, looked up): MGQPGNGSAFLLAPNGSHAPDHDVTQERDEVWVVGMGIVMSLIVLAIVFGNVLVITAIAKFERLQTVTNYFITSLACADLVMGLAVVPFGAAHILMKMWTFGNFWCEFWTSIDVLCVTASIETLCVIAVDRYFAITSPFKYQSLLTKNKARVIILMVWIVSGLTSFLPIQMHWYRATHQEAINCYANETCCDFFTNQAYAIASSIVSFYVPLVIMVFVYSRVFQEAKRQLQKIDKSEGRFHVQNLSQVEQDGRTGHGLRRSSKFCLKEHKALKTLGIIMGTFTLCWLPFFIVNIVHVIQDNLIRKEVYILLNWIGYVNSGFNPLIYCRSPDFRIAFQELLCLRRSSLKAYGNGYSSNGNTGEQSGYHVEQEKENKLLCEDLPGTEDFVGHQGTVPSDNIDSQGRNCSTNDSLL
DNA polymerase III PolC-type (Bacillus subtilis (strain 168)), sequence (P13267 whole entry, looked up): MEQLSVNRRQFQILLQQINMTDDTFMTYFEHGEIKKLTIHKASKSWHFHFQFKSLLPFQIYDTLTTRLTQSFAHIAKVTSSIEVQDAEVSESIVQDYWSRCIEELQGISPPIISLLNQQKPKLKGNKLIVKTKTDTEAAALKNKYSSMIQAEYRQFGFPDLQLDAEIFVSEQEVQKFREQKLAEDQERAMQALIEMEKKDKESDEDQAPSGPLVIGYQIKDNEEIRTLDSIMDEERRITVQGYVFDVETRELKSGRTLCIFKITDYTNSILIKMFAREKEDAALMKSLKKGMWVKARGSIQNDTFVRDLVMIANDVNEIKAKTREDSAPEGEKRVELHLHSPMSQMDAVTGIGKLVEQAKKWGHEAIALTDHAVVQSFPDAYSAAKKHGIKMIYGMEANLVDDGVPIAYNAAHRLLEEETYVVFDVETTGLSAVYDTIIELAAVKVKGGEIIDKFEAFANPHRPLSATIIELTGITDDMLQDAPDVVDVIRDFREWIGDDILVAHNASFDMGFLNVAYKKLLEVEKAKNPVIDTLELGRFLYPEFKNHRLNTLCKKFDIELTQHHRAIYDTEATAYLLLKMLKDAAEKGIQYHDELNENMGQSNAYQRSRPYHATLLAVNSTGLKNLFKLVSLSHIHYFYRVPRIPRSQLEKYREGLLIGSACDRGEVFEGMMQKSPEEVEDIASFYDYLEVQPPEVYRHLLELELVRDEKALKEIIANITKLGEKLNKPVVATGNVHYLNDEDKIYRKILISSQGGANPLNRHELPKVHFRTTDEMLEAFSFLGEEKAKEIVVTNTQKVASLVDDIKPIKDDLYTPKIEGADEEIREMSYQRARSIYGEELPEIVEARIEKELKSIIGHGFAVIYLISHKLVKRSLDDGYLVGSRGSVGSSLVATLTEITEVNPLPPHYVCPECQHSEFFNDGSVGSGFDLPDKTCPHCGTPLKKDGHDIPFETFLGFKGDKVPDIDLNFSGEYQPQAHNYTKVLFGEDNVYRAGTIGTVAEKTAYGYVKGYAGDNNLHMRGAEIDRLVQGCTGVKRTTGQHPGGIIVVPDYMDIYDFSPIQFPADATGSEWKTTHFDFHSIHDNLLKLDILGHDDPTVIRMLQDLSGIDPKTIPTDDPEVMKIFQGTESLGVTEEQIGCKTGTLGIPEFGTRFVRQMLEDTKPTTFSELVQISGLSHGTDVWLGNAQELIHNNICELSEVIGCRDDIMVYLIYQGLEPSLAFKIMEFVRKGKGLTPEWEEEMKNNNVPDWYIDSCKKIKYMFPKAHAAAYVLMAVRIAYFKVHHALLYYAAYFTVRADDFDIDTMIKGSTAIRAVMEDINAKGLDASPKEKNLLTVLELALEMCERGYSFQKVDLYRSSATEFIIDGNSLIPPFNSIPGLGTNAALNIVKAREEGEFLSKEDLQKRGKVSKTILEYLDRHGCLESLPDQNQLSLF
Ferritin light chain (Equus caballus), sequence (P02791 2-175 limits assumed): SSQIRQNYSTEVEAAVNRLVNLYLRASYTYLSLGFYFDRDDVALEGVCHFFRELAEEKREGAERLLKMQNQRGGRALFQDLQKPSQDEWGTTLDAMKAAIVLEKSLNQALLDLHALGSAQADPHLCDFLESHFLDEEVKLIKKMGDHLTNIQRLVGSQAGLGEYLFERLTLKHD
ATP-dependent DNA helicase Q1 (Homo sapiens), sequence (P46063 whole entry, looked up): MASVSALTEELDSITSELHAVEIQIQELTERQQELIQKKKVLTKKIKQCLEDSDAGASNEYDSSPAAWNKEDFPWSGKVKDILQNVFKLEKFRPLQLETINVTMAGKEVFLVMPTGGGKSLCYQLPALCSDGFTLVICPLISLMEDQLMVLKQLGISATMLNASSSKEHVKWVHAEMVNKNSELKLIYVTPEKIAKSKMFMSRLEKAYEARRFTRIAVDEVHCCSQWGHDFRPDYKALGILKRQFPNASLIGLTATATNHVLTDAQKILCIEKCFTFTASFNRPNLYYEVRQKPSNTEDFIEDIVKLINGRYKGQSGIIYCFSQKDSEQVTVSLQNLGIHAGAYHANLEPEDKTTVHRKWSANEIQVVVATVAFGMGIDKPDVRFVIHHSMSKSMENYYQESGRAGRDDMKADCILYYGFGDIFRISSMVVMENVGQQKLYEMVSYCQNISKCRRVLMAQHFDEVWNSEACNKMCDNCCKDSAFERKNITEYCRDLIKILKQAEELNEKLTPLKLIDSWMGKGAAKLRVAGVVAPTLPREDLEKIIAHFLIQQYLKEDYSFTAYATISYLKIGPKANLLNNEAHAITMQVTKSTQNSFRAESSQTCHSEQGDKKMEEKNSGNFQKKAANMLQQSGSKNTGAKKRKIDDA

`S=C(S)OC1CC2CC1C1CCCC21` (stereo not drawn): the Potency result in experiment [1], in [2], in experiment [3], in experiment [6], in experiment [8] and in experiment [9] was “inactive” throughout. Moreover, the Potency result in experiment [10], in [11] and in experiment [12] was “inactive” in each case. The call in experiment [4], in [7], in [13] and in experiment [14] was inactive. For the same molecule, the Potency in experiment [5] was 17.8 µM (active).
`O=C(O)c1cc(=O)c2ccccc2[nH]1`: the Potency result in experiment [1], in experiment [2], in [3], in experiment [5], in [6] and in experiment [15] was “inactive” throughout. Besides, the Potency entry in experiment [8], in experiment [9], in [10], in experiment [16], in experiment [11] and in experiment [12] was “inactive” throughout. The molecule was called inactive in experiment [4], in [13], in experiment [17] and in experiment [14].
For the molecule `COc1cc2nc(N3CCN(C(=O)OCc4ccccc4)C(C(=O)NC(C)(C)C)C3)nc(N)c2cc1OC` (stereo not drawn), the Potency is 8.91 µM (active) in experiment [1], 2.24 µM (active) in experiment [2] and 7.94 µM (active) in experiment [3]. The Potency result in [5], in experiment [6], in [15], in experiment [8], in [11] and in experiment [12] was “inactive” throughout. The call in experiment [13] was inactive.
Turning to `CC(=O)SCC[N+](C)(C)C`, the Potency entry in experiment [1], in experiment [2], in [3], in experiment [5], in experiment [6] and in experiment [8] was “inactive” in each case. Also, the Potency entry in experiment [9], in experiment [10], in experiment [16], in [11] and in [12] was “inactive” throughout. Further, the call in experiment [4], in experiment [7], in [13], in [17] and in experiment [14] was inactive.
Take `CC(C)(C)c1ccc(S(=O)(=O)/C=C/C#N)cc1`: the Potency in [1] was 11.2 µM (active); in [2] it was 7.08 µM (active); in experiment [3], 8.91 µM (active); in experiment [16], 1.12 µM (active). The Potency entry in experiment [5], in experiment [6], in experiment [8], in experiment [9], in experiment [10] and in experiment [11] was “inactive” in each case. Besides, the Potency result in experiment [12] was “inactive”. Also, the outcome in experiment [7], in [13] and in [14] was inactive.
Regarding `OCC1O[C@H](O)C(Cl)C(O)C1O` (stereo partly drawn), the Potency result in [1], in experiment [2], in experiment [3], in [5], in experiment [6] and in [8] was “inactive” each time. The Potency entry in [9], in experiment [10], in experiment [16], in experiment [11] and in experiment [12] was “inactive” in each case. Moreover, the call in experiment [4], in experiment [7], in [13] and in experiment [14] was inactive.
As to `CC(COc1ccc(/C=C/c2ccccc2)cc1)[N+](C)(C)C` (stereo not drawn), the Potency in experiment [1] was 5.01 µM (active); in [2] it was 2.82 µM (active); in [3], 2 µM (active). Moreover, the Potency entry in experiment [5], in experiment [6], in experiment [15], in experiment [8], in experiment [11] and in experiment [12] was “inactive” each time. In addition, the molecule was called inactive in experiment [7], in [13], in experiment [17] and in experiment [14].
`CN[C@H](CC(C)C)C(=O)N[C@H]1C(=O)N[C@@H](CC(N)=O)C(=O)N[C@H]2C(=O)N[C@H]3C(=O)N[C@H](C(=O)N[C@H](C(=O)O)c4cc(O)cc(O)c4-c4cc3ccc4O)[C@H](O)c3ccc(c(Cl)c3)Oc3cc2cc(c3O[C@@H]2O[C@H](CO)[C@@H](O)[C@H](O)[C@H]2O[C@H]2C[C@](C)(N)[C@H](O)[C@H](C)O2)Oc2ccc(cc2Cl)[C@H]1O`: the Potency result in experiment [1], in experiment [2], in experiment [3], in experiment [5], in experiment [6] and in [15] was “inactive” throughout. Moreover, the Potency entry in experiment [16] was “inactive”. Besides, the molecule was called inactive in experiment [4].
As to `C[N+](C)(CCCCCC[N+](C)(C)CCCN1C(=O)c2cccc3cccc(c23)C1=O)CCCN1C(=O)c2cccc3cccc(c23)C1=O`, the Potency was 2.24 µM (active) in experiment [1]; 0.631 µM (active) in experiment [2]; 0.562 µM (active) in [3]; 3.55 µM (active) in [18]; 4.47 µM (active) in experiment [19]; 10.6 µM (active) in [12]. The outcome in experiment [4], in experiment [7], in [13] and in experiment [17] was inactive. In addition, the Potency result in [6], in [15], in experiment [8], in experiment [9], in experiment [10] and in experiment [16] was “inactive” throughout. Besides, in experiment [11], the Potency result is “inactive”.
